Tests used:
Assay in all cases: PBM binding z-score (relative to random genomic background probes); higher = stronger binding; sequences stand for … in GC…GCGATTGACAGCGTAGAATGAAGG
[1] = tested on: FXR:RXRa (NR concentration 270 nM, RXRa partner concentration 90 nM)
Procedure, shortened: (§1)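 Ligand-free nuclear receptor dimers were bound for 1 h to custom Agilent 4×180K protein-binding microarrays. Detection used antibodies against each partner (one per run). Binding z-scores rest on regression-normalized fluorescence, with random background probes as the reference.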

[2] = tested on: LXRa:RXRa (NR concentration 270 nM, RXRa partner concentration 90 nM)
Procedure, shortened: as §1

[3] = tested on: LXRa homodimer (NR concentration 270 nM)
Procedure, shortened: as §1

[4] = tested on: LXRb:RXRa (NR concentration 270 nM, RXRa partner concentration 90 nM)
Procedure, shortened: as §1

[5] = tested on: LXRb homodimer (NR concentration 270 nM)
Procedure, shortened: as §1

[6] = tested on: PPARa:RXRa (NR concentration 270 nM, RXRa partner concentration 90 nM)
Procedure, shortened: as §1

[7] = tested on: PPARg:RXRa (NR concentration 180 nM, RXRa partner concentration 90 nM)
Procedure, shortened: as §1

[8] = tested on: PPARg:RXRa 270nM:90nM, anti-RXR (NR concentration 270 nM, RXRa partner concentration 90 nM)
Procedure, shortened: as §1

[9] = tested on: PPARg:RXRa 30nM:10nM, anti-RXR (NR concentration 30 nM, RXRa partner concentration 10 nM)
Procedure, shortened: as §1

[10] = tested on: PPARg:RXRa 90nM:30nM, anti-RXR (NR concentration 90 nM, RXRa partner concentration 30 nM)
Procedure, shortened: as §1

[11] = tested on: PPARg:RXRa DBDmut IVT, anti-RXR (DBD mutation: RXRa K156A/R161A, NR concentration 270 nM, RXRa partner concentration 90 nM)
Procedure, shortened: as §1

[12] = tested on: PPARg:RXRa IVT, anti-PPARg (NR concentration 270 nM, RXRa partner concentration 90 nM)
Procedure, shortened: as §1

[13] = tested on: PPARg DBDmut:RXRa IVT, anti-PPARg (DBD mutation: PPARg1 K132A/R137A, NR concentration 270 nM, RXRa partner concentration 90 nM)
Procedure, shortened: as §1

[14] = tested on: PPARg DBDmut IVT, anti-PPARg (DBD mutation: PPARg1 K132A/R137A, NR concentration 270 nM)
Procedure, shortened: as §1

[15] = tested on: PPARg homodimer (NR concentration 180 nM)
Procedure, shortened: as §1

[16] = tested on: PXR:RXRa (NR concentration 270 nM, RXRa partner concentration 90 nM)
Procedure, shortened: as §1

[17] = tested on: PXR homodimer (NR concentration 270 nM)
Procedure, shortened: as §1

[18] = tested on: RARa:RXR (NR concentration 270 nM, RXRa partner concentration 90 nM)
Procedure, shortened: as §1

[19] = tested on: RARa homodimer (NR concentration 270 nM)
Procedure, shortened: as §1

[20] = tested on: RARb:RXRa (NR concentration 270 nM, RXRa partner concentration 90 nM)
Procedure, shortened: as §1

Sequence	PBM binding z-score [1]	PBM binding z-score [2]	PBM binding z-score [3]	PBM binding z-score [4]	PBM binding z-score [5]	PBM binding z-score [6]	PBM binding z-score [7]	PBM binding z-score [8]	PBM binding z-score [9]	PBM binding z-score [10]	PBM binding z-score [11]	PBM binding z-score [12]	PBM binding z-score [13]	PBM binding z-score [14]	PBM binding z-score [15]	PBM binding z-score [16]	PBM binding z-score [17]	PBM binding z-score [18]	PBM binding z-score [19]	PBM binding z-score [20]
TCTGCTAGGTCAACGATGGTCAGCTAATCTGCTA	3.45	2.96	-0.225	1.44	-0.144	3.19	2.69	3.14	1.76	2.48	4.23	4.22	0.762	0.898	1.44	1.67	-0.856	2.46	-0.93	4.01
TAGGCTAGGTCATTCAGGGGCCAGTATAGAAAGC	5.03	3.64	0.726	2.79	1.32	3.63	2.37	2.47	0.608	1.64	2.09	3.13	1.07	0.104	3.69	2.64	0.0687	3.93	0.404	4.12
CCTAGCAGGCCAATCTGAGTCACTCAAGGCTTGA	-0.524	-0.573	-0.759	-0.644	-0.64	-0.513	-0.183	-0.961	-0.966	-1.25	1.42	0.0725	-1.14	-1.49	0.0523	-0.832	-0.519	-0.853	-0.569	-0.0528
GCTAGTTGGTCAGTAATAGGTCACACACCGGTCG	1.19	1.72	1.74	1.77	0.0415	2.79	1.44	2.52	0.756	1.82	1.6	2.79	-0.0555	-0.765	1.88	2.1	0.429	2.93	0.809	2.57
CAGCCTAGGTCAGGGCCAGTATGGGAGGAACGTT	1.41	0.705	-0.724	0.176	-1.05	2.06	0.648	0.825	-0.673	0.0186	0.702	1.59	-1.71	-1.33	0.437	0.196	-0.864	0.839	-0.701	3.43
ATCTCTAGGTACCCAAGTTCAGTGAATGCCGAAC	0.332	1.7	3	0.887	1.08	0.625	0.408	0.456	0.321	0.493	0.72	1.02	0.772	0.793	0.883	1.76	1.62	0.698	0.262	1
CCTACTGGGCCATTCAGTGGTCATTGATCATATG	-0.271	-0.187	-0.281	-0.498	-0.602	0.355	0.304	0.661	-0.571	0.191	3.99	3.43	-0.19	-0.875	-0.524	-0.597	-0.649	-0.725	-0.259	0.368
AATACCGGGTCATCGTAGGCCAGAGTACGCACAG	6.17	5.51	1.68	3.93	0.968	5.4	5.83	5.07	2.01	3.89	2.9	4.61	2.58	2.08	2.01	4.56	0.459	4.53	0.886	3.67
CCTTACGGGTCACGAGGTTATAGAACGACGAGCG	6.7	4.58	0.451	4.12	-0.0451	6.16	7.18	6.91	3.33	5.23	4.22	5.47	0.77	0.157	2.71	4.54	0.292	6.07	0.736	4.73
TCTCGGAGGACACGAAGGTCAGAGTTTTCCAGAG	1.18	0.932	0.497	1.22	-0.785	1.81	0.436	1.67	2.25	1.87	1.44	1.35	-0.952	-0.619	1.53	2	1.37	2.07	0.114	3.32
TCATATAGGTAATTGCTAGGTGAAAGTCCGATCT	0.86	0.654	0.0873	0.781	0.17	1.41	0.771	2.36	3.67	3.02	4.13	2.91	0.632	1.27	0.408	0.515	0.224	0.757	0.784	0.345
CCTATTAGTTGACCGTAAGGGCAACCGAAGCTCG	1.88	0.908	0.863	0.769	0.64	0.834	0.00382	0.48	-0.271	-0.155	0.0924	0.672	0.0839	-0.0421	1.63	0.919	0.939	1.35	1.56	1.91
TCAGACAGGTGAAGGTAACTAAGGTACGCAGTCG	1.03	2.57	-0.132	1.44	-0.0558	1.51	0.892	2.34	3.8	3.21	2.56	1.27	0.501	0.42	0.309	0.646	0.152	1.22	0.362	1.24
TCTTGTAGATCAACAGGAGGTTAAGACAGATCGA	0.088	1.15	-0.145	0.737	-0.342	1.3	0.205	1.36	2.4	2.07	1.59	0.984	0.978	0.46	-0.0911	0.727	-0.273	0.694	0.154	0.534
